# D1 PAM: Potentiators of Human D1 Dopamine Receptor: qHTS | potentiation, % at 10 µM | D(1A) dopamine receptor (Homo sapiens), P21728 | hit rate 0.036% among 360,000 | HEK293 TREx D1 cells, calcium flux, dopamine EC20 potentiation | AID 504651, 2011; in the data active = potentiation above about 30%; also: 0% is about no effect
# Target sequence (P21728 whole entry, looked up): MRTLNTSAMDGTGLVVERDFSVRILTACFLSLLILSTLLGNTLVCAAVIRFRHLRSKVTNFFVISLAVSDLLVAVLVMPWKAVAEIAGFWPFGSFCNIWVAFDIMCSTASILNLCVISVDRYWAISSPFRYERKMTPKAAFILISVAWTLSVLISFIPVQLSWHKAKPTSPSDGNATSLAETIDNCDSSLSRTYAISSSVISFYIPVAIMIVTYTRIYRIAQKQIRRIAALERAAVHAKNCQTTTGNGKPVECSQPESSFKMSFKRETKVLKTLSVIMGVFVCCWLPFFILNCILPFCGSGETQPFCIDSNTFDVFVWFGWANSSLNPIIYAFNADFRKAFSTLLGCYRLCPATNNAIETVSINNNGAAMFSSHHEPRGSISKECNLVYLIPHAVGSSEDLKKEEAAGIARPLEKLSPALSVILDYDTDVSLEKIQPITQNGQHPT
# DRD3 agonist: qHTS of D3 Dopamine Receptor Agonist: qHTS | AID 652048, 2013 | D3R DiscoveRx beta-arrestin cells, luminescence, 90 min | hit rate 0.58% among 410,000 | max activation, % | D(3) dopamine receptor (Homo sapiens), P35462; in the data active = max activation above about 30%; also: 0% is about no effect
#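 Cells at 1500/well, incubated overnight, then treated with pinned compounds (dopamine as control) for 90 min at 37 degrees C. DiscoveRx reagent added for 30 - 60 minutes at room temperature; luminescence read.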
# D1 ag: Allosteric Agonists of the Human D1 Dopamine Receptor: qHTS; AID 504660, 2011; activation, % at 2 µM; D(1A) dopamine receptor (Homo sapiens), P21728; HEK293 T-REx D1 cells, calcium flux, agonist mode; hit rate 1% among 360,000; in the data active = activation above about 30%; also: 0% is about no effect
#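 Tetracycline-induced HEK293 TREx D1 cells, force-coupled to calcium signalling, were dye-loaded with a no-wash calcium kit. Compound was pin-added after a 10 s baseline. Fluorescence was read kinetically at 1 cycle/s for 180 s, with calcium rises flagged as agonism.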
# D1 antagonist: Antagonist of Human D 1 Dopamine Receptor: qHTS. D(1A) dopamine receptor (Homo sapiens), P21728. HEK293 TREx D1 cells, calcium flux, dopamine EC80; active compounds read low. activity change, negative = inhibition, % at 10 µM. hit rate 3.2% among 360,000; in the data active = activity change below about -30%; also: % is scaled to controls: 0 for no effect and ±100 for the full control effect
#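 Using tetracycline-induced force-coupled D1 Hek293 cells and a calcium dye, signals were followed for 180 s after compound, then for 180 s after EC80 dopamine, to detect inhibitors.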
# D3 antag: qHTS of D3 Dopamine Receptor Antagonist: qHTS. hit rate 2.5% among 360,000. D3R cells, DiscoveRx beta-arrestin luminescence, antagonist mode; active compounds read low. D(3) dopamine receptor (Homo sapiens), P35462. max response, negative = inhibition, %; in the data active = max response below about -50%; also: % is scaled to controls: 0 for no effect and ±100 for the full control effect
#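 Cells expressing the human receptor were seeded at 1500 cells/well, incubated overnight at 37 degrees C in 5% CO2, then exposed to library compounds with dopamine controls for 90 minutes at 37 degrees C before luminescent detection.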
# Numbers without * were called inactive; ? = inconclusive; nt = no result given; ! = not confirmed by another sample. An excerpt weighted towards active compounds, which were near 6.1% of everything screened.
SMILES,D1 PAM,DRD3 agonist,D1 ag,D1 antagonist,D3 antag
CCCNC(=O)CSc1ccc(S(=O)(=O)N2CCCC2)cn1,2,-4,0,-34*,9
COc1cc(/C=C/C(=O)O)ccc1O,nt,6,nt,nt,13
Cc1ccc(CNC(=O)C2CCCN2S(=O)(=O)c2ccc(F)cc2)cc1 (stereo unspecified),-5,6,0,13,14
COc1ccc(-c2csc(Nc3cccc(C)n3)n2)cc1C,2,41*,3,1,9
Cc1cc(C2CCCCC2)n(O)c(=O)c1,-2,46*!,3,5,45
Cc1nn(C)c(Cl)c1NC(=O)OCc1ccc(F)cc1,-10,-4,27,-61*,19
COc1ccc(OCCSc2nnc(Cc3cccc4ccccc34)n2N)cc1,-2,-3,3,-20,13
Cc1nn2c(-c3ccco3)ccnc2c1-c1ccc(F)cc1,-6,8,0,-6,nt
COc1ccc(CCN(C)C(=O)CSc2nc3ncc(Cl)cc3[nH]2)cc1OC,-1,12,-1,-67*,2
O=C(Cc1cccs1)N[C@@H]1C(=O)N2C(C(=O)[O-])=C(C[n+]3ccccc3)CS[C@H]12,nt,7,nt,nt,nt
O=C(CN1CCN(c2ccc([N+](=O)[O-])cc2)CC1)Nc1nccs1,7,7,8,-32*,24
COc1ccc(N2CCN(C(=O)CN3C(=O)CSc4c3c(C)nn4-c3ccccc3)CC2)cc1,-8,6,7,-24,nt
COc1ccc(CNCCc2ccc(Cl)cc2)cc1OCc1ccccc1,-3,-11,58*,-19,0
CCOc1ccc(S(=O)(=O)NCCC(=O)N(C)CC(=O)Nc2ccc(OC)cc2)cc1,-11,-6,2,-43*,10
CCCCOc1ccc(CNC(=O)NS(=O)(=O)c2ccc(OCC)cc2)cc1,-5,1,0,-7,29
CCc1ccc(NC(=O)CSC2=Nc3ccccc3C3=NC(CCC(=O)NCCc4ccccc4)C(=O)N23)cc1 (stereo unspecified),-1,2,0,-20,nt
CCc1ccc(C2(C)SC(NC(C)=O)=NN2C(C)=O)cc1 (stereo unspecified),1,1,56*,2,8
Cc1ccc(C)c(-c2ccc(=O)n(C(C)C(=O)Nc3ccccc3C(F)(F)F)n2)c1 (stereo unspecified),-2,-10,8,3,nt
COc1cccc(N2CCN(CC(=O)C34CC5CC(CC(C5)C3)C4)CC2)c1,-4,-1,1,5,-4
COc1cccc(NC(=O)C2CCCN(S(=O)(=O)c3ccc4[nH]c(=O)ccc4c3)C2)c1 (stereo unspecified),-2,2,0,21,nt
CSc1cccc(NC(=O)CC(c2ccc(F)cc2)N2Cc3ccccc3C2=O)c1 (stereo unspecified),-2,-13,8,-6,nt
CCOc1ccc(/C=N/NC(=O)c2nnn(-c3nonc3N)c2-c2cccs2)cc1,10,1,165*,64,-25
COc1ccc(/C=N/NC(=O)c2ccccc2O)cc1CN1CCOCC1,-14,1,1,-33*,-3
Cc1cccc(N2C(=O)CS/C2=N\NC(=O)c2cccnc2)c1C,1,6,3,2,9
Cc1ccnn1CC(=O)N/N=C/c1ccc2c(c1)OCO2,-4,-8,3,-47*,?
SMILES,D1 PAM,DRD3 agonist,D1 ag,D1 antagonist,D3 antag
CCOc1cc(/C=N/Nc2nnc(C)n2N)ccc1OC(C)=O,-2,-4,0,-33*,?
CC1CCN(C2=NC(=O)/C(=C/c3ccccc3F)S2)CC1,0,-41,-1,-6,-24
Cc1c(C(=O)N2CCC(c3nc4ccccc4s3)CC2)oc2ccc(Cl)cc12,0,-5,13,1,nt
COc1ccc(N2CCN(CC(O)COc3ccccc3C(C)(C)C)CC2)cc1 (stereo unspecified),-4,-26,3,15,nt
O=C(Cc1ccc(Cl)cc1)Nc1ncc([N+](=O)[O-])s1,-6,1,31*,-43*,-11
CCOC(=O)Cc1csc(NC(=O)c2ccc(Br)s2)n1,-7,nt,6,-36*,nt
COc1ccc2nc(Nc3nc(CSc4nnnn4-c4ccccc4)cc(=O)[nH]3)nc(C)c2c1,-4,7,0,3,-59*
O=C(NC1CCCC1)c1ccc(CSc2nc3cccnc3n2Cc2ccccc2F)cc1,0,-6,1,-7,nt
CCN1CCc2c(sc(NC(=O)CSc3ccccc3)c2-c2nc3ccccc3s2)C1,-5,-24,403*,-24,nt
CCN(c1ccccc1)S(=O)(=O)c1nnc(NC(=O)COc2cccc(C)c2)s1,0,-14,4,5,nt
O=C(NCc1nnnn1-c1ccc(F)cc1)C1CC(=O)N(c2ccc(F)cc2)C1 (stereo unspecified),0,-14,0,-30*,6
CCc1ccc(N=C2NC(=O)CC(C(=O)Nc3ccc(OC)cc3)S2)cc1 (stereo unspecified),-3,-17,2,-15,nt
COc1ccc(NS(=O)(=O)c2cc3[nH]c(=O)c(=O)[nH]c3cc2C)cc1OC,-5,11,3,-7,nt
COc1cc(NC(C)CCCN)c2ncccc2c1 (stereo unspecified),-2,2,4,-15,-68*
O=C(Nc1ccc(Cl)cc1)c1ccc2nsnc2c1,-15,-20,20,-47*,-20
O=S(=O)(c1ccc2c(c1)OCCO2)N1CCC(c2nc3ccc(Cl)cc3[nH]2)CC1,0,-5,0,0,?
NC(=O)C1CC(=O)N(c2ccc(OCC(=O)N3CCCC3)cc2)C1 (stereo unspecified),nt,0,nt,nt,7
c1ccc(CSc2nnc(C3CCNCC3)o2)cc1,0,-5,3,2,nt
CCn1c(=O)n(CC)c2cc(N3CCCCC3)c(NC(=O)Nc3ccccc3Cl)cc21,-2,10,0,30,nt
C/C(=N/NC(=O)c1ccc2c(c1)OCO2)c1cccc([N+](=O)[O-])c1,-1,-1,0,1,-11
CN(C)c1ccc(CNC(=O)C2CCN(c3nnc(-n4cccc4)s3)CC2)cc1,-2,1,0,6,nt
N#Cc1c(NC(=O)CSc2ncccn2)oc(-c2ccccc2)c1-c1ccccc1,nt,3,nt,nt,-23
COc1ccc2c(c1)c(CC(=O)Nc1cccc(F)c1C)c(C)n2C(=O)c1ccc(Cl)cc1,-2,-5,1,17,nt
O=C(c1ccc2c(c1)N(Cc1ccccc1)C(=O)c1ccccc1S2(=O)=O)N1CCc2ccccc21,1,2,3,6,nt
